PubChem BioAssay
Results filed as inconclusive are left out. Activity calls are given as the source filed them.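 Rule for the calls, unless noted: active = viability at or under a set limit in both replicates, limit being median viability minus 3 SD (cut at about 48% in these data, passing the limit was not always enough); inconclusive = at or under the limit in just one replicate; inactive = at or above the limit in both replicates.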

How the values were obtained:
[1] = reducers of endogenous Her2 protein level, primary screen, SKBR3 breast tumor cells, AlphaScreen, ATP viability (AID 461;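 active = Her2 level under about 52% in both replicate screens, with viability over 70% of control, limit read from the data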;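 for Her2 level: lower value means less Her2 protein in the cells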;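 for viability: percent of carrier control wells set as 100% viability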); details: 18-24 h, measured here: SKBR3 viability, ATP luminescence, at 10 µM
[2] = target: Receptor tyrosine-protein kinase erbB-2 (Homo sapiens) (UniProt P04626); assay: as above; details: 18-24 h, at 10 µM, stronger effect = lower value
Receptor tyrosine-protein kinase erbB-2 (Homo sapiens), sequence (P04626 whole entry, looked up): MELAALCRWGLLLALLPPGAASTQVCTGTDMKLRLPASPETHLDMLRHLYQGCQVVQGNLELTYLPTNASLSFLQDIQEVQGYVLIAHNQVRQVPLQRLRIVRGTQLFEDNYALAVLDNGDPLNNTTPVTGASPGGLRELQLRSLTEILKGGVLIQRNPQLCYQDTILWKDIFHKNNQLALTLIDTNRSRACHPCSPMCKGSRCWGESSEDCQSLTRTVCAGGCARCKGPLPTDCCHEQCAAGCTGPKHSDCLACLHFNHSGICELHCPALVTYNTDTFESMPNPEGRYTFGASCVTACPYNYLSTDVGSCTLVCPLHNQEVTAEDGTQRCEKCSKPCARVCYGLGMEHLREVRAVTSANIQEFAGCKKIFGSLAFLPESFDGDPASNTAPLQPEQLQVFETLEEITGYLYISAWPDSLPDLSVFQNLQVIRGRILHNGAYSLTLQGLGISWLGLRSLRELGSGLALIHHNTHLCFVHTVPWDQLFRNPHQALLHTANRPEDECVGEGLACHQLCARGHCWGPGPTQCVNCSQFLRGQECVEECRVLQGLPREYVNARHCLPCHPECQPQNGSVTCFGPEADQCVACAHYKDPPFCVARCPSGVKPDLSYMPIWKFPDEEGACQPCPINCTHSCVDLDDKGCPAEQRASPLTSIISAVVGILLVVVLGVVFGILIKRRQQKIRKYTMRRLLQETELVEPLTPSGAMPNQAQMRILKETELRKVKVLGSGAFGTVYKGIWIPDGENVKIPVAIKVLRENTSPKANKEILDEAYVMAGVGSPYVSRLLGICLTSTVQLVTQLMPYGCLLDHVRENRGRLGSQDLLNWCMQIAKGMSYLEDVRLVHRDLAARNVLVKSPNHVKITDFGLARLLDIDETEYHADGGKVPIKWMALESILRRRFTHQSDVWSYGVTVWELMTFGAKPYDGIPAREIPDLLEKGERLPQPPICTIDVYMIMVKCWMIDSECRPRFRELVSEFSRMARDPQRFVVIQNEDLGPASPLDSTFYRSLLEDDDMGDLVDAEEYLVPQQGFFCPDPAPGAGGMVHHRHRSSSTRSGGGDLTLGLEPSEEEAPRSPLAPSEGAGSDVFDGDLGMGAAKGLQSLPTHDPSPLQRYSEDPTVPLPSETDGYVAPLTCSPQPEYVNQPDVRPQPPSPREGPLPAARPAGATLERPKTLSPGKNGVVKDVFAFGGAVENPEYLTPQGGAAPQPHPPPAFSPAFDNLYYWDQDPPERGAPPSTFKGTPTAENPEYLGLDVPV

[3] = SK-BR-3 cell growth inhibitors, pilot screen, 24 h, human (AID 572;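 active = viability at or below 10% of carrier control in both of two separate runs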;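 note: compound exposure lasted between 18 and 24 h rather than exactly 24 h; 100% = carrier-treated control wells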); details: SK-BR-3 viability, CellTiter-Glo luminescence, at 10 µM, stronger effect = lower value
[4] = HUVEC growth inhibition – cell-based, human, primary screen (AID 575;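 active = viability at or below 30% in both replicate assays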;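 note: 100% = median of untreated cell wells with 0.1% DMSO on each plate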); details: HUVEC proliferation, CellTiter-Glo luminescence, 72 h; at 10 µM; stronger effect = lower value
[5] = growth inhibitors of H69AR lung tumor, primary screen, human, duplicate replicates (AID 580); details: H69AR lung tumor cells viability, ATP luminescence, 72 h; at 10 µM; stronger effect = lower value;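 note: 100% = mean luminescence of untreated wells and 0% = no signal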
[6] = reversal of MRP1-mediated doxorubicin resistance, pilot screen, H69AR cells, doxorubicin co-treatment (AID 601;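 active = viability loss from added drug above about 55%, and viability with drug at most 40%, in both replicates, limit read from the data, passing the limit was not always enough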); details: CellTiter-Glo, 72 h, at 10 µM; for differential viability (reversal): stronger effect = higher value
[7] = 384-well plate pilot, post-Golgi transport modulator project, inhibition of yeast transport mutant growth (AID 636; in the data active = inhibition above about 31%); details: absorbance 615 nm, about 18 h, stronger effect = higher value
[8] = growth suppression of yeast trafficking mutant, preliminary HTS, modulators of trafficking downstream of Golgi apparatus project, 1536-format plate, OD 615 nm (AID 637; in the data active = inhibition above about 30%); details: yeast transport mutant growth, absorbance 615 nm, 18 h; stronger effect = higher value
[9] = OD615 S. cerevisiae growth inhibition, permissive medium, pilot counter-assay, permissive growth control for S. cerevisiae lifespan shortening project (AID 705;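 active = growth inhibition above 25% in both replicates, a cutoff set 3 SD above the mean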); details: OD615, 24 h, at 10 µM, stronger effect = higher value
[10] = Restrictive medium S. cerevisiae growth inhibition, OD615, pilot screen of yeast lifespan reduction project, restrictive growth control (AID 706;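 active = growth inhibition above a set limit, 3 SD over mean compound inhibition, in both replicates, cut at about 43% in these data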;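 note: modified DeaD lifespan yeast strain shifted to restrictive glucose medium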); details: OD615, 48 h, at 10 µM, stronger effect = higher value
[11] = viability gain of MRP-1-high H69AR cells under doxorubicin, pilot screen, MRP-1 activator project, CellTiter-Glo, duplicate (AID 807;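 active = viability increase at or above a cutoff of the median across tested compounds plus 3 SD, cut at about 8.5% in these data, passing the limit was not always enough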;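 note: compound pretreatment 18-22 h then 72 h combined with doxorubicin; 0% = doxorubicin alone and 100% = vehicle without doxorubicin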); details: H69AR viability with doxorubicin, CellTiter-Glo luminescence; at 10 µM; stronger effect = higher value
[12] = growth suppression of beta-catenin knockout HCT116, pilot screen, human colon tumor cells (AID 823;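 active = cell viability at or below a set limit in both duplicate runs, the limit being the all-compound median minus 4 SD, cut at about 23% in these data, passing the limit was not always enough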;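 note: 0% = wells killed by 20 µM Hyamine and 100% = untreated DMSO cell wells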); details: CellTiter-Glo, 60 h, at 10 µM, stronger effect = lower value
[13] = growth suppression of PTEN-deleted HCT116, pilot screen, cell-based, HCT116 clonal line, CellTiter-Glo (AID 824;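 active = viability at or below 27.92% in each of two runs, the all-compound median minus 4 SD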;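 note: 0% = 20 µM Hyamine control and 100% = vehicle cell control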); details: 60 h, at 10 µM, stronger effect = lower value
[14] = inhibitors of the yeast RAM network, pilot screen, dse1pr::URA3 reporter, 5-FOA selection (AID 869;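 active = inhibition over a set limit, the all-compound mean plus 3 SD, in both replicate runs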;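 note: 0% = DMSO wells with no growth and 100% = 10 µM 1-NA-PP1 with full growth; RAM network block rescues cells from 5-FOA so hits raise OD615 growth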); details: S. cerevisiae dse1pr::URA3 5-FOA growth, OD615, 2 d; at 10 µM; stronger effect = higher value; strain carries analog-sensitive mutant Cbk1 kinase
[15] = RAM signaling pathway blockade in yeast – S. cerevisiae, Pdr1DBD-CYC8 efflux-inhibited sensitized strain, primary screen (AID 1298;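 active = RAM network inhibition above 8.4% in each of two replicates, 3 SD over the compound average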;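 note: 0% = DMSO untreated cells without growth and 100% = 10 µM 1-NA-PP1 full growth; higher means more yeast growth rescued from 5-FOA killing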); details: S. cerevisiae cbk1-as DSE1-URA3 strain, 5-FOA growth OD615, 2 d; at 50 µM; stronger effect = higher value
[16] = H69AR cells + 2 uM doxorubicin, measured here: viability with 2 uM doxorubicin, stronger effect = lower value
[17] = H69AR cells, compound alone cytotoxicity

Cc1ccc(CNC(=O)C2CCCN(S(=O)(=O)c3cnc[nH]3)C2)cc1 (stereo not given)
inactive: Her2 level [2] 110% | viability [3] 94% | viability [4] 94.5% | viability [5] 106% | differential viability (reversal) ([6]; H69AR cells + 2 uM doxorubicin) 13.9% | inhibition [7] -2.13% | inhibition [8] -3.61% | growth inhibition [9] 0.76% | growth inhibition [10] 6.6% | viability increase [11] 0.52% | viability [12] 109% | viability [13] 102% | inhibition [14] 0.415% | RAM network inhibition [15] 1.04%
92.3%: viability [6, 16]
106%: viability [6, 17]
94%: viability [1]

O=C(O)c1ccc(-c2ccc(O)c(F)c2)cc1
94%: viability [1]
inactive: Her2 level [2] 167% | viability [3] 94% | viability [4] 92.8% | viability [5] 82.9% | differential viability (reversal) ([6]; H69AR cells + 2 uM doxorubicin) -5.75% | inhibition [7] -0.4% | inhibition [8] 1.5% | growth inhibition [9] -8.37% | growth inhibition [10] 12.1% | viability increase [11] -2.66% | viability [12] 99.3% | viability [13] 97.4% | inhibition [14] -0.17% | RAM network inhibition [15] -2.4%
82.9%: viability [6, 17]
88.6%: viability [6, 16]

O=C(CSc1ncnc2nc[nH]c12)c1ccc(Cl)cc1
99.7%: viability [6, 16]
inactive: Her2 level [2] 98% | viability [3] 76% | viability [4] 63% | viability [5] 91.1% | differential viability (reversal) ([6]; H69AR cells + 2 uM doxorubicin) -8.57% | inhibition [7] -3.47% | inhibition [8] 2.13% | growth inhibition [9] 1.02% | growth inhibition [10] 11.4% | viability increase [11] -1.43% | viability [12] 39.8% | viability [13] 37.7% | inhibition [14] 1.29% | RAM network inhibition [15] 5.06%
76%: viability [1]
91.1%: viability [6, 17]

COC(=O)C1=C(C)NC(C)=C(C(=O)OC)C1C1CC=CCC1 (stereo not given)
85%: viability [1]
inactive: Her2 level [2] 90.5% | viability [3] 85% | viability [4] 75.4% | viability [5] 100% | differential viability (reversal) ([6]; H69AR cells + 2 uM doxorubicin) 23.3% | inhibition [7] -0.91% | inhibition [8] 6.89% | growth inhibition [9] -3.42% | growth inhibition [10] -21.7% | viability increase [11] -4.18% | viability [12] 90.4% | viability [13] 87.1% | inhibition [14] 2.73% | RAM network inhibition [15] 8.09%
100%: viability [6, 17]
77.1%: viability [6, 16]

Cn1c(=O)c2c(nc3sccn32)n(C)c1=O
inactive: Her2 level [2] 109% | viability [3] 106% | viability [4] 112% | viability [5] 87.7% | differential viability (reversal) ([6]; H69AR cells + 2 uM doxorubicin) -1.71% | inhibition [7] -3.51% | inhibition [8] -4.1% | growth inhibition [9] -7.3% | growth inhibition [10] -10.3% | viability increase [11] -1.33% | viability [12] 101% | viability [13] 99.4% | inhibition [14] 1.48% | RAM network inhibition [15] 2.73%
106%: viability [1]
87.7%: viability [6, 17]
89.4%: viability [6, 16]

CCN1CCN(Cc2nc3c(c(=O)n(C)c(=O)n3C)n2CC(=O)c2ccccc2)CC1
100%: viability [1]
inactive: Her2 level [2] 108% | viability [3] 100% | viability [4] 95.5% | viability [5] 98.5% | differential viability (reversal) ([6]; H69AR cells + 2 uM doxorubicin) 2.67% | inhibition [7] -4.13% | inhibition [8] -0.33% | growth inhibition [9] 5% | growth inhibition [10] -14% | viability increase [11] -1.56% | viability [12] 100% | viability [13] 105% | inhibition [14] 1.33% | RAM network inhibition [15] 3.98%
95.8%: viability [6, 16]
98.5%: viability [6, 17]

CCCc1cc(C(=O)Nc2ccc(C(C)=O)cc2)no1
inactive: Her2 level [2] 91% | viability [3] 80.5% | viability [4] 77.7% | viability [5] 99.5% | differential viability (reversal) ([6]; H69AR cells + 2 uM doxorubicin) 5.59% | inhibition [7] 1.92% | inhibition [8] -1% | growth inhibition [9] -0.51% | growth inhibition [10] -1.09% | viability increase [11] -0.27% | viability [12] 98.5% | viability [13] 104% | inhibition [14] 2.74% | RAM network inhibition [15] 6.52%
80.5%: viability [1]
99.5%: viability [6, 17]
93.9%: viability [6, 16]

O=C(O)C1CCCN(S(=O)(=O)c2ccc(Cl)s2)C1 (stereo not given)
93.1%: viability [6, 17]
inactive: Her2 level [2] 124% | viability [3] 91% | viability [4] 102% | viability [5] 93.1% | differential viability (reversal) ([6]; H69AR cells + 2 uM doxorubicin) 4.47% | inhibition [7] -4.8% | inhibition [8] 0.5% | growth inhibition [9] -4.79% | growth inhibition [10] 7.83% | viability increase [11] 0.34% | viability [12] 100% | viability [13] 102% | inhibition [14] 2.21% | RAM network inhibition [15] 0.99%
91%: viability [1]
88.6%: viability [6, 16]

Cc1nnc(NC(=O)CSc2cn(CCNC(=O)c3ccccc3)c3ccccc23)s1
inactive: Her2 level [2] 106% | viability [3] 83.5% | viability [4] 75.5% | viability [5] 80.4% | differential viability (reversal) ([6]; H69AR cells + 2 uM doxorubicin) 13.6% | inhibition [7] -3.2% | inhibition [8] -4.17% | growth inhibition [9] 3.24% | growth inhibition [10] 17% | viability increase [11] -0.89% | viability [12] 93.5% | viability [13] 88% | inhibition [14] -0.12% | RAM network inhibition [15] 1.15%
80.4%: viability [6, 17]
83.5%: viability [1]
66.8%: viability [6, 16]

Cc1nc2ccc(S(=O)(=O)NC(C(=O)Nc3nccs3)C(C)C)cc2s1 (stereo not given)
87%: viability [1]
95.7%: viability [6, 17]
inactive: Her2 level [2] 93% | viability [3] 87% | viability [4] 91.6% | viability [5] 95.7% | differential viability (reversal) ([6]; H69AR cells + 2 uM doxorubicin) 5.42% | inhibition [7] 0.13% | inhibition [8] -0.17% | growth inhibition [9] -5.25% | growth inhibition [10] 2.78% | viability increase [11] -1.85% | viability [12] 101% | viability [13] 104% | inhibition [14] 1.99% | RAM network inhibition [15] 1.91%
90.3%: viability [6, 16]
